According to ChEMBL document CHEMBL1157539, “Thousands of chemical starting points for antimalarial lead identification” (Nature, 2010):

Each compound was assayed on Plasmodium falciparum (assay: GSK_TCMDC: Inhibition of Plasmodium falciparum 3D7 in whole red blood cells, using parasite LDH activity as an index of growth. Test compounds present at 2uM).
Assay type: functional

Structure (SMILES) | Inhibition [%]
COc1ccc2c(=NN=Cc3ccccc3F)cc(C)[nH]c2c1 | 90
O=C(/C=C/c1ccc(Cl)c(Cl)c1)NCCCCCN1CCCN(C(=O)Nc2ccc(F)c(Cl)c2)CC1 | 95
Cn1c(Nc2cc(C(C)(C)C)on2)nc2cc(Nc3ccnc(Nc4cccc(CS(C)(=O)=O)c4)n3)ccc21 | 99
CCNc1cc(C(=O)N[C@@H](Cc2ccccc2)[C@H](O)CNC23CCC(CC2)C3)cc(N2CCCCS2(=O)=O)c1.Cl | 97
COc1ccc2nccc([C@@H](O)CN3CCC(NC(=O)c4ccc(CN5CCN(c6cccc(C)c6)CC5C)cc4)CC3)c2c1 (some centres undefined) | 97
CCCNCc1ccc(-c2ccc(CN(C(=O)c3nn(-c4ccccc4)nc3C)C3CCOCC3)cc2)nc1.O=C(O)C(F)(F)F | 98
O=C(Nc1ccc(F)cc1F)NC1CCN(CCCCCNC(=O)C2CC2c2ccc(Cl)c(Cl)c2)CC1 (centres undefined) | 100
O=C(/C=C/c1ccc(Cl)c(Cl)c1)NCCCCCN1CCC(NC(=O)c2ccc(F)cc2F)CC1 | 96
COc1cccc(CC(=O)N2CCC(n3c(C)nc4ccc(F)cc43)CC2)c1 | 100
O=C(/C=C/c1ccc(Cl)c(Cl)c1)N1CCC(CCN2CCc3[nH]c4ccccc4c3C2)CC1.O=C(O)C(F)(F)F | 96
COc1ccccc1CCC(C)(C)NC(=O)CC(CCc1ccccc1)Nc1ccc(C#N)c2ccccc12 (centres undefined) | 94
COc1c(CCNCCCCNCCc2cc(Cl)c3ccccc3c2OC)cc(Cl)c2ccccc12.CS(=O)(=O)O | 99
Cc1cc(N[C@@H](CC(C)C)C(=O)NCc2cccc(F)c2)nc(Nc2ccccc2)n1.O=C(O)C(F)(F)F | 100
CCC(Cc1ccccc1)c1cc(O)c(Cc2ccc(-c3ccccc3)cc2)c(=O)o1 (centres undefined) | 89
CC(C)Nc1ccc(Nc2ccnc3cc4ccccc4cc23)cc1 | 100
COc1ccc(Nc2nc(NC3CCN(Cc4ccccc4)CC3)cc(-c3ccncc3)n2)cc1 | 88
Cc1cccc2nc(-c3ccc(-c4cccc(NC(=O)C(=O)c5cccn5C)c4)cc3)[nH]c12 | 98

Structure (SMILES) | Inhibition [%]
O=C(/C=C/c1ccc(Cl)c(Cl)c1)NCCCCCN1CCC(NC(=O)Nc2ccc(Cl)c(C(F)(F)F)c2)CC1 | 99
Br.CCCc1cccc(C)c1OCCCON1C(=N)N=C(N)NC1(C)C | 95
CC(C)N1CCC(Oc2ccc(CN3CCN(C(c4ccccc4)c4ccc(Cl)cc4)CC3)cc2)CC1.Cl (centres undefined) | 97
CC(C)(C)OC(=O)NCc1ccc(Nc2nnc(-c3ccc(OCC(=O)NCc4cc(C(F)(F)F)cc(C(F)(F)F)c4)c([N+](=O)[O-])c3)o2)cc1 | 97
COc1ccc2nccc([C@@H](O)CN3CCC(NC(=O)c4cc5c(F)cc(F)cc5[nH]4)CC3)c2c1.CS(=O)(=O)O | 100
COc1cc2nc(N3CCC(CNC(=O)c4ccc(-c5ccc(-c6noc(C)n6)cc5C)cc4)CC3)nc(N)c2cc1OC | 100
O=C(Nc1cccc(-c2ccc(-c3nc4ccccc4[nH]3)cc2)c1)c1ccncc1 | 100
CN1CC[C@@H](Oc2cc(CNC(=O)c3ccc(-c4ccc(Cl)cc4)s3)ccc2C(F)(F)F)C1.Cl | 93
c1ccc(CNc2nc(NCCc3c[nH]cn3)nc(N3CCCC4CCCCC43)n2)cc1 (centres undefined) | 98
O=C(NCC1CCN(Cc2cccc(C(F)(F)F)c2)C1)c1cc(-c2cccc(F)c2)cs1.O=C(O)C(F)(F)F (centres undefined) | 87
CCCCOc1ccc(-n2c(Nc3ccccc3)nc3cc(S(N)(=O)=O)ccc32)cc1 | 90
N#Cc1ccc(N/C(=N\c2ccc(-c3ccccc3)cc2)NCCc2c[nH]c3ccccc23)c(O)c1 | 96
c1ccc(Oc2ccc(Nc3ccnc4cc(-c5csc(CNCCN6CCOCC6)n5)ccc34)cc2)cc1 | 100
CC[C@H](NC(=O)c1c(CCCN2CCN(c3ccccc3)CC2)c(-c2ccccc2)nc2cc(O)ccc12)c1ccccc1 | 96
CCN(CC)CCN(Cc1ccc(-c2ccc(C(F)(F)F)cc2)nc1)C(=O)Cn1c(SCc2ccc(F)cc2)nc(=O)c2sccc21.O=C(O)C(O)C(O)C(=O)O | 96
CCNc1cc(C)nc(Nc2ccc(NC(=O)c3c(F)cccc3Cl)cc2)n1 | 100
COc1ccc(-c2nccc(NC(=N)NCc3ccccc3)n2)cc1 | 83
